# Biological target: AgAbp1
# Test: SPOT peptide array binding signal intensity (averaged, normalized) (arbitrary units (background-subtracted, floor 0; scale differs between SH3 domains)); higher = stronger binding of the SH3 domain to the peptide
# Method in brief: (§1)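 GST-fused SH3 domains from four yeast species were expressed in E. coli BL21(DE3), purified on glutathione Sepharose and incubated at 10 μg/ml overnight at 4°C in TBS-based blocking buffer on cellulose membranes carrying synthetic 15-mer peptides, with cysteines replaced by serines. Bound protein was detected with anti-GST antibody, an HRP anti-mouse secondary and luminol, then imaged and quantified with Genespotter. Binding signal is the normalized, background-subtracted spot intensity averaged over replicates, in arbitrary units that differ between domains.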
row,Binder,SPOT peptide array binding signal intensity
1,AGKRRLPLVRFKASD,162

# Biological target: AgBbc1
# Test: as above
# Method in brief: as §1
row,Binder,SPOT peptide array binding signal intensity
1,AGKRRLPLVRFKASD,109

# Biological target: AgBem1-D1
# Test: as above
# Method in brief: as §1
row,Binder,SPOT peptide array binding signal intensity
1,AGKRRLPLVRFKASD,301

# Biological target: AgBzz1-D1
# Test: as above
# Method in brief: as §1
row,Binder,SPOT peptide array binding signal intensity
1,AGKRRLPLVRFKASD,44

# Biological target: AgBzz1-D2
# Test: as above
# Method in brief: as §1
row,Binder,SPOT peptide array binding signal intensity
1,AGKRRLPLVRFKASD,40.5

# Biological target: AgCyk3
# Test: as above
# Method in brief: as §1
row,Binder,SPOT peptide array binding signal intensity
1,AGKRRLPLVRFKASD,5

# Biological target: AgFus1
# Test: as above
# Method in brief: as §1
row,Binder,SPOT peptide array binding signal intensity
1,AGKRRLPLVRFKASD,783

# Biological target: AgHof1
# Test: as above
# Method in brief: as §1
row,Binder,SPOT peptide array binding signal intensity
1,AGKRRLPLVRFKASD,84

# Biological target: AgHse1
# Test: as above
# Method in brief: as §1
row,Binder,SPOT peptide array binding signal intensity
1,AGKRRLPLVRFKASD,1070

# Biological target: AgLsb1
# Test: as above
# Method in brief: as §1
row,Binder,SPOT peptide array binding signal intensity
1,AGKRRLPLVRFKASD,4

# Biological target: AgLsb4
# Test: as above
# Method in brief: as §1
row,Binder,SPOT peptide array binding signal intensity
1,AGKRRLPLVRFKASD,214

# Biological target: AgMyo5
# Test: as above
# Method in brief: as §1
row,Binder,SPOT peptide array binding signal intensity
1,AGKRRLPLVRFKASD,2

# Biological target: AgNbp2
# Test: as above
# Method in brief: as §1
row,Binder,SPOT peptide array binding signal intensity
1,AGKRRLPLVRFKASD,232

# Biological target: AgRvs167
# Test: as above
# Method in brief: as §1
row,Binder,SPOT peptide array binding signal intensity
1,AGKRRLPLVRFKASD,6

# Biological target: AgSho1
# Test: as above
# Method in brief: as §1
row,Binder,SPOT peptide array binding signal intensity
1,AGKRRLPLVRFKASD,218

# Biological target: AgSla1-D1-D2
# Test: as above
# Method in brief: as §1
row,Binder,SPOT peptide array binding signal intensity
1,AGKRRLPLVRFKASD,736

# Biological target: AgSla1-D3
# Test: as above
# Method in brief: as §1
row,Binder,SPOT peptide array binding signal intensity
1,AGKRRLPLVRFKASD,11.8

# Biological target: CaAbp1-D1
# Test: as above
# Method in brief: as §1
row,Binder,SPOT peptide array binding signal intensity
1,AGKRRLPLVRFKASD,1220

# Biological target: CaAbp1-D2
# Test: as above
# Method in brief: as §1
row,Binder,SPOT peptide array binding signal intensity
1,AGKRRLPLVRFKASD,806

# Biological target: CaBbc1
# Test: as above
# Method in brief: as §1
row,Binder,SPOT peptide array binding signal intensity
1,AGKRRLPLVRFKASD,259

# Biological target: CaBem1-D1
# Test: as above
# Method in brief: as §1
row,Binder,SPOT peptide array binding signal intensity
1,AGKRRLPLVRFKASD,80.5

# Biological target: CaBzz1-D1
# Test: as above
# Method in brief: as §1
row,Binder,SPOT peptide array binding signal intensity
1,AGKRRLPLVRFKASD,125

# Biological target: CaBzz1-D2
# Test: as above
# Method in brief: as §1
row,Binder,SPOT peptide array binding signal intensity
1,AGKRRLPLVRFKASD,147

# Biological target: CaCyk3
# Test: as above
# Method in brief: as §1
row,Binder,SPOT peptide array binding signal intensity
1,AGKRRLPLVRFKASD,69

# Biological target: CaFus1
# Test: as above
# Method in brief: as §1
row,Binder,SPOT peptide array binding signal intensity
1,AGKRRLPLVRFKASD,2040

# Biological target: CaHof1
# Test: as above
# Method in brief: as §1
row,Binder,SPOT peptide array binding signal intensity
1,AGKRRLPLVRFKASD,0.75

# Biological target: CaHse1
# Test: as above
# Method in brief: as §1
row,Binder,SPOT peptide array binding signal intensity
1,AGKRRLPLVRFKASD,71.5

# Biological target: CaLsb1
# Test: as above
# Method in brief: as §1
row,Binder,SPOT peptide array binding signal intensity
1,AGKRRLPLVRFKASD,2

# Biological target: CaLsb4
# Test: as above
# Method in brief: as §1
row,Binder,SPOT peptide array binding signal intensity
1,AGKRRLPLVRFKASD,173

# Biological target: CaMyo5
# Test: as above
# Method in brief: as §1
row,Binder,SPOT peptide array binding signal intensity
1,AGKRRLPLVRFKASD,3

# Biological target: CaNbp2
# Test: as above
# Method in brief: as §1
row,Binder,SPOT peptide array binding signal intensity
1,AGKRRLPLVRFKASD,384

# Biological target: CaRvs167
# Test: as above
# Method in brief: as §1
row,Binder,SPOT peptide array binding signal intensity
1,AGKRRLPLVRFKASD,51.3

# Biological target: CaRvs167-3
# Test: as above
# Method in brief: as §1
row,Binder,SPOT peptide array binding signal intensity
1,AGKRRLPLVRFKASD,226

# Biological target: CaSho1
# Test: as above
# Method in brief: as §1
row,Binder,SPOT peptide array binding signal intensity
1,AGKRRLPLVRFKASD,613

# Biological target: CaSla1-D1-D2
# Test: as above
# Method in brief: as §1
row,Binder,SPOT peptide array binding signal intensity
1,AGKRRLPLVRFKASD,162

# Biological target: CaSla1-D3
# Test: as above
# Method in brief: as §1
row,Binder,SPOT peptide array binding signal intensity
1,AGKRRLPLVRFKASD,114

# Biological target: ScAbp1
# Test: as above
# Method in brief: as §1
row,Binder,SPOT peptide array binding signal intensity
1,AGKRRLPLVRFKASD,146

# Biological target: ScBbc1
# Test: as above
# Method in brief: as §1
row,Binder,SPOT peptide array binding signal intensity
1,AGKRRLPLVRFKASD,30.8

# Biological target: ScBem1-D1
# Test: as above
# Method in brief: as §1
row,Binder,SPOT peptide array binding signal intensity
1,AGKRRLPLVRFKASD,68.5

# Biological target: ScBzz1-D1
# Test: as above
# Method in brief: as §1
row,Binder,SPOT peptide array binding signal intensity
1,AGKRRLPLVRFKASD,24

# Biological target: ScBzz1-D2
# Test: as above
# Method in brief: as §1
row,Binder,SPOT peptide array binding signal intensity
1,AGKRRLPLVRFKASD,44

# Biological target: ScCyk3
# Test: as above
# Method in brief: as §1
row,Binder,SPOT peptide array binding signal intensity
1,AGKRRLPLVRFKASD,71

# Biological target: ScFus1
# Test: as above
# Method in brief: as §1
row,Binder,SPOT peptide array binding signal intensity
1,AGKRRLPLVRFKASD,584

# Biological target: ScHof1
# Test: as above
# Method in brief: as §1
row,Binder,SPOT peptide array binding signal intensity
1,AGKRRLPLVRFKASD,5.5

# Biological target: ScHse1
# Test: as above
# Method in brief: as §1
row,Binder,SPOT peptide array binding signal intensity
1,AGKRRLPLVRFKASD,2480

# Biological target: ScLsb1
# Test: as above
# Method in brief: as §1
row,Binder,SPOT peptide array binding signal intensity
1,AGKRRLPLVRFKASD,4.5

# Biological target: ScLsb2
# Test: as above
# Method in brief: as §1
row,Binder,SPOT peptide array binding signal intensity
1,AGKRRLPLVRFKASD,6.5

# Biological target: ScLsb3
# Test: as above
# Method in brief: as §1
row,Binder,SPOT peptide array binding signal intensity
1,AGKRRLPLVRFKASD,478

# Biological target: ScLsb4
# Test: as above
# Method in brief: as §1
row,Binder,SPOT peptide array binding signal intensity
1,AGKRRLPLVRFKASD,25.5

# Biological target: ScMyo3
# Test: as above
# Method in brief: as §1
row,Binder,SPOT peptide array binding signal intensity
1,AGKRRLPLVRFKASD,5

# Biological target: ScMyo5
# Test: as above
# Method in brief: as §1
row,Binder,SPOT peptide array binding signal intensity
1,AGKRRLPLVRFKASD,3

# Biological target: ScNbp2
# Test: as above
# Method in brief: as §1
row,Binder,SPOT peptide array binding signal intensity
1,AGKRRLPLVRFKASD,626

# Biological target: ScPex13
# Test: as above
# Method in brief: as §1
row,Binder,SPOT peptide array binding signal intensity
1,AGKRRLPLVRFKASD,6.75

# Biological target: ScRvs167
# Test: as above
# Method in brief: as §1
row,Binder,SPOT peptide array binding signal intensity
1,AGKRRLPLVRFKASD,364

# Biological target: ScSho1
# Test: as above
# Method in brief: as §1
row,Binder,SPOT peptide array binding signal intensity
1,AGKRRLPLVRFKASD,2030

# Biological target: ScSla1-D1-D2
# Test: as above
# Method in brief: as §1
row,Binder,SPOT peptide array binding signal intensity
1,AGKRRLPLVRFKASD,1180

# Biological target: ScSla1-D3
# Test: as above
# Method in brief: as §1
row,Binder,SPOT peptide array binding signal intensity
1,AGKRRLPLVRFKASD,9.75

# Biological target: SpAbp1-D1
# Test: as above
# Method in brief: as §1
row,Binder,SPOT peptide array binding signal intensity
1,AGKRRLPLVRFKASD,592

# Biological target: SpBbc1
# Test: as above
# Method in brief: as §1
row,Binder,SPOT peptide array binding signal intensity
1,AGKRRLPLVRFKASD,5.25

# Biological target: SpBzz1-D1
# Test: as above
# Method in brief: as §1
row,Binder,SPOT peptide array binding signal intensity
1,AGKRRLPLVRFKASD,180

# Biological target: SpBzz1-D2
# Test: as above
# Method in brief: as §1
row,Binder,SPOT peptide array binding signal intensity
1,AGKRRLPLVRFKASD,1

# Biological target: SpCyk3
# Test: as above
# Method in brief: as §1
row,Binder,SPOT peptide array binding signal intensity
1,AGKRRLPLVRFKASD,67

# Biological target: SpHof1
# Test: as above
# Method in brief: as §1
row,Binder,SPOT peptide array binding signal intensity
1,AGKRRLPLVRFKASD,481

# Biological target: SpHof1-2
# Test: as above
# Method in brief: as §1
row,Binder,SPOT peptide array binding signal intensity
1,AGKRRLPLVRFKASD,99.5

# Biological target: SpHof1-3
# Test: as above
# Method in brief: as §1
row,Binder,SPOT peptide array binding signal intensity
1,AGKRRLPLVRFKASD,412

# Biological target: SpHse1
# Test: as above
# Method in brief: as §1
row,Binder,SPOT peptide array binding signal intensity
1,AGKRRLPLVRFKASD,536

# Biological target: SpLsb1
# Test: as above
# Method in brief: as §1
row,Binder,SPOT peptide array binding signal intensity
1,AGKRRLPLVRFKASD,17

# Biological target: SpLsb4
# Test: as above
# Method in brief: as §1
row,Binder,SPOT peptide array binding signal intensity
1,AGKRRLPLVRFKASD,354

# Biological target: SpMyo1
# Test: as above
# Method in brief: as §1
row,Binder,SPOT peptide array binding signal intensity
1,AGKRRLPLVRFKASD,3.5

# Biological target: SpNbp2
# Test: as above
# Method in brief: as §1
row,Binder,SPOT peptide array binding signal intensity
1,AGKRRLPLVRFKASD,1010

# Biological target: SpPex13
# Test: as above
# Method in brief: as §1
row,Binder,SPOT peptide array binding signal intensity
1,AGKRRLPLVRFKASD,42.5

# Biological target: SpRvs167
# Test: as above
# Method in brief: as §1
row,Binder,SPOT peptide array binding signal intensity
1,AGKRRLPLVRFKASD,248

# Biological target: SpSla1-D1-D2
# Test: as above
# Method in brief: as §1
row,Binder,SPOT peptide array binding signal intensity
1,AGKRRLPLVRFKASD,4

# Biological target: SpSla1-D3
# Test: as above
# Method in brief: as §1
row,Binder,SPOT peptide array binding signal intensity
1,AGKRRLPLVRFKASD,17.5
